Measured values from the supplement of paper PMC10849652.
The full data set covers some 7,900 targets. This sample favours those with a hit. About 0.6% of all pairs of compound and target were hits. A number with no mark means an inactive call.

These targets were tested with CCn1c(C(=O)N(C2CC2)C2CC2)cc2c3c(ncn3C)c(Nc3cc(C)n(C)n3)nc21 (assay: log2 fold change, soluble protein after heating vs DMSO (PISA); higher = thermal stabilisation; K562 cells, 10 uM, 30 min; active = over 0.2 and 3.5 SD of the protein, either way, in both replicates (recomputed)).
How it was run: (§1)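 Quantification of soluble protein used TMTpro 16plex LC-MS/MS, with channel sums equalised. Samples were the supernatant after 21,000xg for 90 min of pooled aliquots from K562 cells (2×10^6 cells/mL) treated with 10 μM compound for 30 min, heated for 3 min over 48°C-58°C, and extracted in PBS with 0.5% NP-40 at 4°C. Values, from duplicates, describe thermal stability against control samples on a log2 fold-change scale.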

UniProt Q15021, sequence (Q15021 whole entry, looked up): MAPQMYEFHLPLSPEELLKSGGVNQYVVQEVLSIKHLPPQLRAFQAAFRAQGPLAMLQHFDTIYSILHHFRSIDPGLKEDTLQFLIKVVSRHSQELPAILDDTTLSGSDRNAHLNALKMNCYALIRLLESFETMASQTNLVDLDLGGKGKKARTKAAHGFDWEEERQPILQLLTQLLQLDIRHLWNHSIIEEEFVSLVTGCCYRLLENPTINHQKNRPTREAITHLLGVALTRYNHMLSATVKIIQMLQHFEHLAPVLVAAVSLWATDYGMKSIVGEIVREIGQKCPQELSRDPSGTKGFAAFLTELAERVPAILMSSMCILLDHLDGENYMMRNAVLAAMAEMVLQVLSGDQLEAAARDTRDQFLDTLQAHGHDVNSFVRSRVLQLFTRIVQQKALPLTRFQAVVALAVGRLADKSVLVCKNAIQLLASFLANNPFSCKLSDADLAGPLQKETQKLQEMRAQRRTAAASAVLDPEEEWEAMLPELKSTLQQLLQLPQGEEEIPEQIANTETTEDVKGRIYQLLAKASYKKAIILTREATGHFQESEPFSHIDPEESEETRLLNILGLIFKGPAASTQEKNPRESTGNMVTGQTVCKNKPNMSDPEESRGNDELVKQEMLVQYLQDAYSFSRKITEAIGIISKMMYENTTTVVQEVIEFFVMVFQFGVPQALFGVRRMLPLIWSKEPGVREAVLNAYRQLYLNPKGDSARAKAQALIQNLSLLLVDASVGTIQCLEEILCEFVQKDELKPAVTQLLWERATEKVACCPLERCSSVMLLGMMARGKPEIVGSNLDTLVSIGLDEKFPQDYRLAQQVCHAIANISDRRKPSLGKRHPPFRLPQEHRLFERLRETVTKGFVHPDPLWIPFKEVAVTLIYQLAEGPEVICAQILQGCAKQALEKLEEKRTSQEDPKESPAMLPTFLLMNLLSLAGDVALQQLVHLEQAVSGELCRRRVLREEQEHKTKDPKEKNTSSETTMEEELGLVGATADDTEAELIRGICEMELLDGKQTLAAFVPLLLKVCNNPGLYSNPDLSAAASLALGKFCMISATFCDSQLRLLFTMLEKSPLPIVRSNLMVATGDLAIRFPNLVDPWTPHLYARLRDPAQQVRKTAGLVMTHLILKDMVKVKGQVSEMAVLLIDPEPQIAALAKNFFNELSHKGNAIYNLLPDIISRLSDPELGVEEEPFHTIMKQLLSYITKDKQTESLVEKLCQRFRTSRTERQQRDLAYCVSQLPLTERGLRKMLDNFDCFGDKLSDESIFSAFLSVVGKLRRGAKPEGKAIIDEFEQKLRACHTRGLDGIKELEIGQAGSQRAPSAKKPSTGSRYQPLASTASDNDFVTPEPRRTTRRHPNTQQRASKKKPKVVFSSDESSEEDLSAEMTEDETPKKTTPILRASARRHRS
UniProt Q96IV0, sequence (Q96IV0 whole entry, looked up): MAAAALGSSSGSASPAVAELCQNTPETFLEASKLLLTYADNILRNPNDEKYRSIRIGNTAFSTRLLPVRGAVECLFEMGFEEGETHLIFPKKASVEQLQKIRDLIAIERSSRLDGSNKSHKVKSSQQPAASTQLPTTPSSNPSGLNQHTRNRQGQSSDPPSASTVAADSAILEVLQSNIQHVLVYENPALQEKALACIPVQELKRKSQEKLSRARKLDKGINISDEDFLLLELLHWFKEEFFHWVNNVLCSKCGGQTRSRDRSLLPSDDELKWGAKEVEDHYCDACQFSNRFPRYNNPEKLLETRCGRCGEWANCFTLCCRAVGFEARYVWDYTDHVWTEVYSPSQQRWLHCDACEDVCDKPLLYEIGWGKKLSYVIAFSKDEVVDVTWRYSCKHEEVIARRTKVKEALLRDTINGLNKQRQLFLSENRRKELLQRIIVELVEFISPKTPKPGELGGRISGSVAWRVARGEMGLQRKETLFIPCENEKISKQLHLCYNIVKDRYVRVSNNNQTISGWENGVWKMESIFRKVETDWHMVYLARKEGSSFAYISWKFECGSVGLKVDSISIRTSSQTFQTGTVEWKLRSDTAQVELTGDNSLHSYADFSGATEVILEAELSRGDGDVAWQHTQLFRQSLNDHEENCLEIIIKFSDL
UniProt P49914, sequence (P49914 whole entry, looked up): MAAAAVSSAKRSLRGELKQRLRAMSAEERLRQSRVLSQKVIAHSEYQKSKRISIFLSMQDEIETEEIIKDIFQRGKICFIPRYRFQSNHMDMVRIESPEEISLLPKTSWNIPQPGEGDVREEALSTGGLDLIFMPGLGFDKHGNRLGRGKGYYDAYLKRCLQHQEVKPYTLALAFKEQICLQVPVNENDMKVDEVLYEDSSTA
UniProt Q8NCF5, sequence (Q8NCF5 whole entry, looked up): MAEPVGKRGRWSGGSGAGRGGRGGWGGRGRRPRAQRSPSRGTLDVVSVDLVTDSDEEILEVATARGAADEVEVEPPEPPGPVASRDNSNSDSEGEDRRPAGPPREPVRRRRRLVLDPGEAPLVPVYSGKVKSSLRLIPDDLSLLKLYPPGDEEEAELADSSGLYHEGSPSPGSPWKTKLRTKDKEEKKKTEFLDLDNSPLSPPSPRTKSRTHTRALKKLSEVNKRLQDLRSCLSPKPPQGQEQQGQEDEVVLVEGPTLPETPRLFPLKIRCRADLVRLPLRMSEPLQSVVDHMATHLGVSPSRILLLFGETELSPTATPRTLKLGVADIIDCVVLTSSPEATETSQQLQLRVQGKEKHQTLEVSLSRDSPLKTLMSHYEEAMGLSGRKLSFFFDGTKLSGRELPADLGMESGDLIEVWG
UniProt P15559, sequence (P15559 whole entry, looked up): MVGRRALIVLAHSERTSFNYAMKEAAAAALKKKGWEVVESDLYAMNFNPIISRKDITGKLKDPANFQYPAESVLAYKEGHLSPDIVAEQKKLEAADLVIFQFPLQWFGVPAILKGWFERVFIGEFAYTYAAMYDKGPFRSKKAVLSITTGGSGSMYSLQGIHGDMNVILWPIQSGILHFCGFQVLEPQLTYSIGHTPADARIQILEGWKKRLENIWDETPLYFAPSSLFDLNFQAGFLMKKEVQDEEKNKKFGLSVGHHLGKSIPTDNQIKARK
UniProt P11586, sequence (P11586 whole entry, looked up): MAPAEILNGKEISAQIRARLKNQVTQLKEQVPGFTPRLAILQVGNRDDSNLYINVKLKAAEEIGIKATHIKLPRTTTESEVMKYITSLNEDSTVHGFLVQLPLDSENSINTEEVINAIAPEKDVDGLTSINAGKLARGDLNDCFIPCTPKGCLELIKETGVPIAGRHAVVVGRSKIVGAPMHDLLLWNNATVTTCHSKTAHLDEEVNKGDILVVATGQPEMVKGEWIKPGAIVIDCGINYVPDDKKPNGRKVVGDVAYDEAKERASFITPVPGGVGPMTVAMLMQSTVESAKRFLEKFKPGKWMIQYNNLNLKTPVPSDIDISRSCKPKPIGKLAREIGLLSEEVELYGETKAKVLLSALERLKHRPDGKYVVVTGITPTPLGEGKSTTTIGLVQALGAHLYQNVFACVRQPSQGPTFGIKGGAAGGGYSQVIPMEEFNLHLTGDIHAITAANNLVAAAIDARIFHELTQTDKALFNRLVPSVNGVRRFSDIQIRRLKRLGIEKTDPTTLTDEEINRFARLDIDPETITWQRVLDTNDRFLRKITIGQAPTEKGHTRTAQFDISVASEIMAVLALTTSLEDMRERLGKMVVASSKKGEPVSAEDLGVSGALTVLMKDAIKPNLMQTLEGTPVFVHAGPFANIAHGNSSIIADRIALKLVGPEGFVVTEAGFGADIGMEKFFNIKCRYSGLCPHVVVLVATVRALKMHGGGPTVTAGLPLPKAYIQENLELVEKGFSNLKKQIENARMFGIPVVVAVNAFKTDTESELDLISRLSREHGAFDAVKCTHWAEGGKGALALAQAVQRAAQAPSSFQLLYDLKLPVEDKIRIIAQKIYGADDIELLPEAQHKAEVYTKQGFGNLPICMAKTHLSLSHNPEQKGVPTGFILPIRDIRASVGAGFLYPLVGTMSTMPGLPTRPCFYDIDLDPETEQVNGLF
UniProt Q96RE7, sequence (Q96RE7 whole entry, looked up): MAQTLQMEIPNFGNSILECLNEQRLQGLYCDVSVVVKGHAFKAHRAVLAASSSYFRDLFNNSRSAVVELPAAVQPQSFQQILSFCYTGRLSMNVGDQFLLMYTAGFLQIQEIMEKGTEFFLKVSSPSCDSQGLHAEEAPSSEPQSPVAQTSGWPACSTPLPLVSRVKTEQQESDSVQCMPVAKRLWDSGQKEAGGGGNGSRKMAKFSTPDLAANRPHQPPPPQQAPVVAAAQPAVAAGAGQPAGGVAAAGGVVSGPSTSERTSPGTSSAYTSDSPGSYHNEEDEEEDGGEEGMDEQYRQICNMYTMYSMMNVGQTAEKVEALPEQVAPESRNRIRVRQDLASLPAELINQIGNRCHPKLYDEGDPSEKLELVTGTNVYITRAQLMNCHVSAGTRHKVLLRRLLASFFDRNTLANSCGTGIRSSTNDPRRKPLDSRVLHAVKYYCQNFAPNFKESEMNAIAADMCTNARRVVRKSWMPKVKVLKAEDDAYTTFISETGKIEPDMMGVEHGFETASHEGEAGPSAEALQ
UniProt O60551, sequence (O60551 whole entry, looked up): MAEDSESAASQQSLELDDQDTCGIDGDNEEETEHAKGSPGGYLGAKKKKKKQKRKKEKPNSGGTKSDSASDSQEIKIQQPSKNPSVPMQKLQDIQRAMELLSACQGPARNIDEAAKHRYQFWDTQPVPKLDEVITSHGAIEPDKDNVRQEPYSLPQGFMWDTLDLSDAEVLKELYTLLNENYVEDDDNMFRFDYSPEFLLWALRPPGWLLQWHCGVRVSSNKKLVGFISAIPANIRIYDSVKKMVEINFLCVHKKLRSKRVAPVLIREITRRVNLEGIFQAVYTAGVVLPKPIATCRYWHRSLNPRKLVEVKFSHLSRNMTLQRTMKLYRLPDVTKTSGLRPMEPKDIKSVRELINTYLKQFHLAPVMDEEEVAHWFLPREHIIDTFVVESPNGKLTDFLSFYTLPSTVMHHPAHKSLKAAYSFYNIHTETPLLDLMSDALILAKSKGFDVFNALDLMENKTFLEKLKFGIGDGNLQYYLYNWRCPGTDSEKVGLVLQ

NOB1 (UniProt Q9ULX3) and MRPS25 (UniProt P82663) are within 0.2 log units of each other in log2 fold change: -0.033 for the first, -0.091 for the second.

NACC1 (UniProt Q96RE7) and NEMP1 (UniProt O14524) are within 0.2 log units of each other in log2 fold change: -0.079 for the first, 0.08 for the second.

MTHFD1 (UniProt P11586) and OXSM (UniProt Q9NWU1) are within 0.2 log units of each other in log2 fold change: -0.011 for the first, -0.048 for the second.

MT-ATP6 (UniProt P00846) and OTUD4 (UniProt Q01804) are within 0.2 log units of each other in log2 fold change: -0.053 for the first, -0.016 for the second.

MRPL50 (UniProt Q8N5N7) and NFATC2 (UniProt Q13469) are within 0.2 log units of each other in log2 fold change: -0.005 for the first, 0.045 for the second.

NUP205 (UniProt Q92621) and MRPS24 (UniProt Q96EL2) are within 0.2 log units of each other in log2 fold change: -0.036 for the first, -0.031 for the second.

MINK1 (UniProt Q8N4C8) and NUP85 (UniProt Q9BW27) are within 0.2 log units of each other in log2 fold change: -0.011 for the first, -0.024 for the second.

NOP56 (UniProt O00567) and P4HA2 (UniProt O15460) are within 0.2 log units of each other in log2 fold change: -0.006 for the first, -0.038 for the second.

NCAPH (UniProt Q15003) and MRPS15 (UniProt P82914) are within 0.2 log units of each other in log2 fold change: -0.054 for the first, -0.084 for the second.

NA, A0A096LPI6 and NQO1 (UniProt P15559) are within 0.2 log units of each other in log2 fold change: 0.042 for the first, 0.159 for the second.

NIBAN1 (UniProt Q9BZQ8) and MPHOSPH10 (UniProt O00566) are within 0.2 log units of each other in log2 fold change: -0.039 for the first, -0.028 for the second.

NCAPD2 (UniProt Q15021) and NFATC2IP (UniProt Q8NCF5) are within 0.2 log units of each other in log2 fold change: -0.085 for the first, 0.022 for the second.

NARS2 (UniProt Q96I59) and NMT2 (UniProt O60551) are within 0.2 log units of each other in log2 fold change: 0.034 for the first, -0.001 for the second.

MTHFS (UniProt P49914) and NUCKS1 (UniProt Q9H1E3) are within 0.2 log units of each other in log2 fold change: 0.031 for the first, 0.033 for the second.

MYH11 isoform 2 (UniProt P35749) and NUP160 (UniProt Q12769) are within 0.2 log units of each other in log2 fold change: -0.005 for the first, -0.01 for the second.

NDUFA12 (UniProt Q9UI09) and NUDT21 (UniProt O43809) are within 0.2 log units of each other in log2 fold change: -0.063 for the first, -0.02 for the second.

NCOA7 (UniProt Q8NI08) and MON2 isoform 5 (UniProt Q7Z3U7) are within 0.2 log units of each other in log2 fold change: -0.091 for the first, 0 for the second.

NMRAL1 (UniProt Q9HBL8) and NMNAT1 (UniProt Q9HAN9) are within 0.2 log units of each other in log2 fold change: 0.01 for the first, -0.06 for the second.

MND1 (UniProt Q9BWT6) and NUDT16 (UniProt Q96DE0) are within 0.2 log units of each other in log2 fold change: 0.045 for the first, -0.019 for the second.

NGLY1 (UniProt Q96IV0) showed a log2 fold change of -0.045.

The targets below were run with CCn1cc(-c2ccnc3[nH]c(-c4cccc(CN(C)C)c4)cc23)c(-c2ccc(NC(=O)N(C)C)cc2)n1 in the same assay as above.
How it was run: as §1

Going from NOB1 (UniProt Q9ULX3) to MRPS25 (UniProt P82663), the log2 fold change falls from 0.026 to -0.295.

NACC1 (UniProt Q96RE7) and NEMP1 (UniProt O14524) are within 0.2 log units of each other in log2 fold change: -0.022 for the first, 0.018 for the second.

MTHFD1 (UniProt P11586) and OXSM (UniProt Q9NWU1) are within 0.2 log units of each other in log2 fold change: -0.159 for the first, -0.003 for the second.

First: MT-ATP6 (UniProt P00846)
Second: OTUD4 (UniProt Q01804)
The log2 fold change of the first is lower: -0.152 for the first, 0.098 for the second.

MRPL50 (UniProt Q8N5N7) and NFATC2 (UniProt Q13469) are within 0.2 log units of each other in log2 fold change: -0.044 for the first, -0.197 for the second.

NUP205 (UniProt Q92621) and MRPS24 (UniProt Q96EL2) are within 0.2 log units of each other in log2 fold change: -0.013 for the first, -0.095 for the second.

MINK1 (UniProt Q8N4C8) and NUP85 (UniProt Q9BW27) are within 0.2 log units of each other in log2 fold change: -0.069 for the first, -0.01 for the second.

NOP56 (UniProt O00567) and P4HA2 (UniProt O15460) are within 0.2 log units of each other in log2 fold change: 0.066 for the first, 0.138 for the second.

NCAPH (UniProt Q15003) and MRPS15 (UniProt P82914) are within 0.2 log units of each other in log2 fold change: 0.052 for the first, -0.115 for the second.

NA, A0A096LPI6 and NQO1 (UniProt P15559) are within 0.2 log units of each other in log2 fold change: 0.029 for the first, -0.064 for the second.

Compared with NIBAN1 (UniProt Q9BZQ8), MPHOSPH10 (UniProt O00566) is higher in log2 fold change: -0.085 for the first, 0.182 for the second.

NCAPD2 (UniProt Q15021) and NFATC2IP (UniProt Q8NCF5) are within 0.2 log units of each other in log2 fold change: 0 for the first, 0.038 for the second.

NARS2 (UniProt Q96I59) and NMT2 (UniProt O60551) are within 0.2 log units of each other in log2 fold change: -0.055 for the first, -0.098 for the second.

MTHFS (UniProt P49914) and NUCKS1 (UniProt Q9H1E3) are within 0.2 log units of each other in log2 fold change: 0.02 for the first, 0.014 for the second.

MYH11 isoform 2 (UniProt P35749) and NUP160 (UniProt Q12769) are within 0.2 log units of each other in log2 fold change: 0.046 for the first, 0.04 for the second.

Going from NDUFA12 (UniProt Q9UI09) to NUDT21 (UniProt O43809), the log2 fold change rises from -0.173 to 0.038.

NCOA7 (UniProt Q8NI08) and MON2 isoform 5 (UniProt Q7Z3U7) are within 0.2 log units of each other in log2 fold change: -0.004 for the first, -0.028 for the second.

NMRAL1 (UniProt Q9HBL8) and NMNAT1 (UniProt Q9HAN9) are within 0.2 log units of each other in log2 fold change: 0.055 for the first, 0.098 for the second.

MND1 (UniProt Q9BWT6) and NUDT16 (UniProt Q96DE0) are within 0.2 log units of each other in log2 fold change: -0.076 for the first, -0.073 for the second.

NGLY1 (UniProt Q96IV0) showed a log2 fold change of -0.03.
